Laboratory results published in the supplement of paper PMC13392028.

Tested on: PvIESI-1 RRM domain (Plasmodium vivax PVP01_0939900 aa 896-1203, GST fusion)
Assay: RBNS R-value (6-mer enrichment in protein-bound RNA vs input library) (ratio); higher = stronger binding preference; the methods of the paper give 50 / 100 / 500 nM protein instead
Procedure: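 RNA Bind-n-Seq: recombinant GST-tagged IESI-1 RRM domain was incubated at room temperature with a random 40-nt in vitro transcribed RNA library at 250, 500 or 1000 nM protein. Bound RNA was pulled down on glutathione beads and sequenced. R-value is the enrichment of each 6-mer in the bound RNA relative to the input library. Each 6-mer sits inside the random 40-mer context, not as an isolated oligo. Values are replicate 1 only.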

Row | Sequence | RBNS R-value (protein concentration: 250 nM) | RBNS R-value (protein concentration: 500 nM) | RBNS R-value (protein concentration: 1000 nM)
1 | UCUGAU | 2.94 | 3.21 | 3.02
2 | GCGAUG | 1.97 | 2.19 | 2.01
3 | UUGAUG | 4.85 | 5.06 | 4.68
4 | GAUUGA | 2.27 | 2.42 | 2.29
5 | CCUUGA | 1.7 | 1.88 | 1.91
6 | UGAUGC | 3.72 | 4.04 | 3.95
7 | CUGAUG | 4.09 | 4.34 | 4.04
8 | GUUGAU | 2.7 | 2.98 | 2.73
9 | AGUGAU | 2.41 | 2.69 | 2.63
10 | UGAUAA | 2.82 | 3.29 | 3.43
11 | GAUUUC | 2.32 | 2.49 | 2.38
12 | GUGAUA | 2.04 | 2.34 | 2.47
13 | GAUGGG | 2.02 | 2.1 | 2.01
